# Results reported in PubChem BioAssay.
# Calls of active or inactive are those of the source.
# How the values were obtained:
# [1] = tested on: Human papillomavirus type 1a protein E7 (residues 44-93); experiment: small molecules binding HPV E7 44-93 – biochemical, small-molecule microarray, residues 44-93, 635 nm fluorescence, primary screen (AID 1108); conditions: fluorescence 635 nm, higher = more signal;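 note: E7 fragment applied at 1 µg/mL in TBST for 1 h at 4 C; score combines spot fluorescence with its signal to noise ratio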
# [2] = hepatitis C replication reporter changes, two-sided – Huh7 cells, luciferase reporter, HCV replication inhibitor project, primary screen (AID 1109); conditions: Huh7 HCV replicon luciferase reporter, 48 h; higher = more signal;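 note: huh7 hepatoma cells harbouring a luciferase neomycin HCV replicon reporter; luciferase luminescence as measure of HCV replicon replication; test concentration not given here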
# [3] = target: Left-right determination factor 2 (Homo sapiens) (UniProt O00292); experiment: small molecules binding LEFTY2 protein – biochemical, small-molecule microarray, 635 nm fluorescence scan, primary screen (AID 1110); conditions: higher = more signal
# [4] = target: Calmodulin-1 (Homo sapiens) (UniProt P0DP23); experiment: small molecules binding calmodulin-1 with EGTA – biochemical, small-molecule microarray, Cy5-labelled CALM1, profiling panel (AID 1111); conditions: Cy5-CALM1 binding fluorescence, higher = more signal;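 note: labelled calmodulin applied in Tris saline Tween buffer holding calcium plus EGTA and DTT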
# [5] = target: Calmodulin-1 (Homo sapiens) (UniProt P0DP23); experiment: small molecules binding Ca-loaded calmodulin-1 – biochemical, small-molecule microarray, Cy5-labelled CALM1, plus calcium, artefact control for SMM control-protein annotation, profiling panel (AID 1112); conditions: Cy5-CALM1 binding fluorescence, higher = more signal;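 note: score merges spot fluorescence with signal to noise from triplicate slides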
# [6] = probe aWnt5a binding to arrayed compounds – biochemical, biotinylated probe, 635/667 nm fluorescence, primary screen (AID 1113); conditions: small-molecule microarray, higher = more signal;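 note: score merges 667 nm fluorescence intensity with signal-to-noise per printed feature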
# [7] = probe aShh binding to arrayed compounds – biochemical, biotinylated probe, 635/667 nm fluorescence, primary screen (AID 1114); conditions: small-molecule microarray, higher = more signal;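 note: probe is biotin-labelled aShh protein from a stem cell growth factor screen; measures binding of labelled protein to compounds printed on the slide; score merges feature fluorescence at 667 nm with signal-to-noise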
# [8] = probe aNog binding to arrayed compounds – biochemical, biotinylated probe, 635/667 nm fluorescence, primary screen (AID 1115); conditions: small-molecule microarray, higher = more signal;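 note: probe is biotinylated aNog protein used at 0.15 µg/mL for 1 h at 4 C; z-score combines 667 nm fluorescence of each spot with its signal to noise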
# [9] = target: Torsin-1A-interacting protein 1 (Homo sapiens) (UniProt Q5JTV8); experiment: compound microarray binding of lysate hLAP1 – cell lysate, small-molecule microarray, COS7 lysate, 635/667 nm fluorescence, primary screen (AID 1116); conditions: 635 nm fluorescence, higher = more signal
# [10] = target: Alpha-bungarotoxin (Bungarus multicinctus) (UniProt P60615); experiment: compounds binding labelled alpha-BTX control protein – biochemical, small-molecule microarray, Alexa647 label, 635/667 nm fluorescence, artefact control for SMM control protein annotation, profiling panel (AID 1117); conditions: alpha-BTX-A647 binding fluorescence, higher = more signal
# Albumin (Bos taurus) = Albumin (Bos taurus) (UniProt P02769); experiment: compounds binding labelled BSA control protein – biochemical, small-molecule microarray, Alexa647 label, 635/667 nm fluorescence, artefact control for SMM control protein annotation, profiling panel (AID 1118); conditions: BSA-A647 binding, fluorescence 635 nm, higher = more signal;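 note: score merges 667 nm emission intensity and signal-to-noise per printed compound spot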
# [11] = probe aXIP binding to arrayed compounds – biochemical, NeuroSMM set, 635/667 nm fluorescence, primary screen (AID 1119); conditions: small-molecule microarray, higher = more signal, called active from +8 up or from −8 down;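 note: probe is the protein aXip251-270 applied at 1 µg/mL to compound-printed slides; binding of probe to printed compounds measured as 667 nm fluorescence plus signal to noise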
# [12] = probe aNOTCH3 binding on compound microarray – biochemical, small-molecule microarray, 635/667 nm fluorescence, primary screen (AID 1120); conditions: higher = more signal;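 note: probe is a biotin-tagged antibody raised against NOTCH3 rather than NOTCH3 protein; score merges spot fluorescence near 667 nm with spot signal to noise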
# [13] = probe aNOTCH2 binding on compound microarray – biochemical, small-molecule microarray, 635/667 nm fluorescence, primary screen (AID 1121); conditions: higher = more signal;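 note: score merges feature fluorescence read at 667 nm with its signal to noise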
# [14] = target: Carbonic anhydrase 2 (Homo sapiens) (UniProt P00918); experiment: compounds binding carbonic anhydrase 2 – biochemical, small-molecule microarray, Alexa647-labelled CAII, profiling panel (AID 1122); conditions: CAII-A647 binding fluorescence, higher = more signal
# [15] = COS7 lysate on small-molecule microarray, probe aHis, 635 nm (AID 1123); conditions: COS7 cell lysate, fluorescence, higher = more signal;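 note: z-score combines 667nm fluorescence intensity with signal-to-noise per printed compound spot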
# [16] = probe aLAP1 signal on lysate-treated microarray – cell lysate, small-molecule microarray, COS7 lysate, primary screen (AID 1124); conditions: probe aLAP1, fluorescence, higher = more signal;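 note: lysate comes from COS7 cells expressing LAP1 and is applied at 0.3 µg/mL; score merges spot fluorescence near 667 nm with signal-to-noise over triplicate slides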
# Sam68 (KHDRBS1) = experiment: compounds binding KHDRBS1 protein – biochemical, small-molecule microarray, 635 nm fluorescence, primary screen (AID 1125); conditions: higher = more signal;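 note: score merges 667 nm channel intensity with signal to noise over triplicate slides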
# [17] = tested on: Chordin-like protein 2 (CHRDL2); experiment: compounds binding chordin-like 2 – biochemical, small-molecule microarray, 635 nm fluorescence, primary screen (AID 1126); conditions: fluorescence 635 nm, higher = more signal;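 note: printed compound slides probed with Chrdl2 protein at 4 µg/mL for 1 h at 4 C; score merges 667 nm emission intensity with signal to noise over three replicate slides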
# [18] = target: Concanavalin-A (Canavalia ensiformis) (UniProt P02866); experiment: compounds binding concanavalin A lectin – biochemical, small-molecule microarray, Alexa647 label, 635 nm, artefact control for SMM control protein annotation, primary screen (AID 1127); conditions: ConA-A647 binding fluorescence, higher = more signal;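 note: z combines 667 nm emission intensity with signal-to-noise across three replicate slides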
# Chain of Concanavalin-A (Canavalia ensiformis) (P02866 whole entry, looked up): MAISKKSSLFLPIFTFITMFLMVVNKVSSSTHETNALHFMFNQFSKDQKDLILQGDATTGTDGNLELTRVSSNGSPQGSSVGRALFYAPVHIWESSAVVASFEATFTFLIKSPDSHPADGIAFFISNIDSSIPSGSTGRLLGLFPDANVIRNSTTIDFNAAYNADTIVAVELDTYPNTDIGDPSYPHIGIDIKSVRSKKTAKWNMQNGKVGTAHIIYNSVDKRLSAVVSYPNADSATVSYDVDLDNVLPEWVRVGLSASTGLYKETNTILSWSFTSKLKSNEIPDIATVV
# Chain of Alpha-bungarotoxin (Bungarus multicinctus) (P60615 whole entry, looked up): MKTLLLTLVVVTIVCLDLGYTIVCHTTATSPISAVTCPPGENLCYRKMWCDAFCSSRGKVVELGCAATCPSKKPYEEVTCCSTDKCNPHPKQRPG
# Chain of Torsin-1A-interacting protein 1 (Homo sapiens) (Q5JTV8 whole entry, looked up): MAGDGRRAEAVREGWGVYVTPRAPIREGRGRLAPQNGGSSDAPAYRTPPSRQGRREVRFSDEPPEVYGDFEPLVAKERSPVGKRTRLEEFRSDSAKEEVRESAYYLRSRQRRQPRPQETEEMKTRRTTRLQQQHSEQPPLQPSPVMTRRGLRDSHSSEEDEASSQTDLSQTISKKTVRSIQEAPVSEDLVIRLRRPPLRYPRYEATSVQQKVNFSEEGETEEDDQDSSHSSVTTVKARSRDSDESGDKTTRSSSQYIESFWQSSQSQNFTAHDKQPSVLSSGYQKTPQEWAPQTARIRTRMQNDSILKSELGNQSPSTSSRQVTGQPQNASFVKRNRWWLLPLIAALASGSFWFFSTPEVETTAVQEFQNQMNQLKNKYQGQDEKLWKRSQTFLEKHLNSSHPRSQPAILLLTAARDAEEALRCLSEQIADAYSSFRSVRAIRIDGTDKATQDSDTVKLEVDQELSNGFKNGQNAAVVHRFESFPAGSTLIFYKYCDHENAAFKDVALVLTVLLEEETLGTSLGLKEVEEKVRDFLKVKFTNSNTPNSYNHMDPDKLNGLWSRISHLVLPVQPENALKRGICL
# Chain of Left-right determination factor 2 (Homo sapiens) (O00292 whole entry, looked up): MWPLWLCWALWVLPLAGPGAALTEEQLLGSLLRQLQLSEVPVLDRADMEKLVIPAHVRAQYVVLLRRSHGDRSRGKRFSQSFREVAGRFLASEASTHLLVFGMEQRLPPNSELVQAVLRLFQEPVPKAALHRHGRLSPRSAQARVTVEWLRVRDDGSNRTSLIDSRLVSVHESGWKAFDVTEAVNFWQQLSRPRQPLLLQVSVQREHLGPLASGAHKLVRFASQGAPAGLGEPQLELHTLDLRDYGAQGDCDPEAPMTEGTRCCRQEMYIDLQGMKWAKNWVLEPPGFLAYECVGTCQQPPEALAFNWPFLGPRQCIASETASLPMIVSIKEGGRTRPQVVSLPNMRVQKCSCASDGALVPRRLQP
# Chain of Albumin (Bos taurus) (P02769 whole entry, looked up): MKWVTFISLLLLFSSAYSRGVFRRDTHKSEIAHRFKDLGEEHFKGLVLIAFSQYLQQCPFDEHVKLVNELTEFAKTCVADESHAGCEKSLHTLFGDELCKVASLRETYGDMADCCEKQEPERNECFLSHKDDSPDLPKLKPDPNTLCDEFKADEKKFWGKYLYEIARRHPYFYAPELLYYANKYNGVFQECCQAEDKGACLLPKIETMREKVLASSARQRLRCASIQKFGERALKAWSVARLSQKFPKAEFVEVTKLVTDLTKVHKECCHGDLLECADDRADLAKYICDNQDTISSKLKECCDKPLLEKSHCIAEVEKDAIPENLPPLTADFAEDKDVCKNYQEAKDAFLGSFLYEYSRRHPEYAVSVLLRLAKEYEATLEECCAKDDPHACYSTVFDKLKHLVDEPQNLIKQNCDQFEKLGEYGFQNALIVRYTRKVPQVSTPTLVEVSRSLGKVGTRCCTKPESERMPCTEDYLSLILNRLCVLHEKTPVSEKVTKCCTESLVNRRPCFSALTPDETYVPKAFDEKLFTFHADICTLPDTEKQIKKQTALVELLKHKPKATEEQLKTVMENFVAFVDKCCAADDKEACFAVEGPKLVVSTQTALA
SMILES,composite z-score [1],z-score [2],composite z-score [3],composite z-score [4],composite z-score [5],composite z-score [6],composite z-score [7],composite z-score [8],composite z-score [9],composite z-score [10],composite z-score (Albumin (Bos taurus)),composite Z-score [11],composite z-score [12],composite z-score [13],composite z-score [14],composite z-score [15],composite z-score [16],composite z-score (Sam68 (KHDRBS1)),composite z-score [17],composite z-score [18]
CCCN1C(=O)[C@]2(COC(c3ccc(OCCCO)cc3)=N2)Cc2ccccc21,0.147,0.0172,-0.196,1.11,0.599,-0.0462,0.118,0.705,0.39,1.03,0.0531,0.305 (inactive),-0.0026,-0.0009,0.64,1.93,-0.218,1.11,-0.125,1.13
COCC(=C=CC[C@@H](O)c1ccc(CO)o1)CCO,-0.494,-0.711,0.744,-0.699,-0.662,-0.124,-0.217,-0.387,2.23,-0.0933,-0.606,0.111 (inactive),-0.215,-0.118,0.349,-0.185,1.51,0.101,0.689,0.188
C=CCC(OC(C)=O)[C@@H]1[C@@H](N(Cc2ccc(-c3cccc(C(F)(F)F)c3)o2)C(=O)c2ccc(C)cc2)c2cc(OCCCO)ccc2N1C(=O)c1ccc(-c2ccccc2)cc1 (stereo not given in full),-0.734,-0.094,-0.0524,-0.201,-0.147,-0.124,-0.16,-0.363,-0.178,-0.286,-0.405,0.244 (inactive),0.0026,-0.115,0.376,-0.0056,-0.0012,-0.597,0.031,0.854
[N-]=[N+]=NCc1ccccc1C[C@]1(C(=O)NCCN2CCOCC2)N=C(c2ccc(OCCCO)cc2)O[C@H]1c1ccccc1N=[N+]=[N-],0.927,-1.76,0.391,1.2,0.655,0.0903,0.21,1.73,1.51,0.919,0.926,0.255 (inactive),0.356,0.253,0.599,2.62,0.645,1.29,-0.509,1.16
CC(C)c1ccc(NN2C(C(O)c3cccc(O)c3)C=CC3C(=O)N(c4ccccc4)C(=O)C32)cc1 (stereo not given),1.43,0.141,-0.136,1.93,0.904,-0.0583,0.0588,1.78,1.5,1.31,1,1 (inactive),0.374,0.0572,0.798,2.53,0.279,1.35,-0.678,1.14
C=CC[C@@H](OC(=O)Nc1ccc(OC)cc1)c1ccc(O)c2ccccc12,0.94,-3.47,1.07,0.0871,-0.738,-0.0006,-0.154,-0.139,0.3,0.824,0.32,0.786 (inactive),0.278,-0.133,0.349,1.53,-0.09,1.3,1.34,0.913
COc1ccc(C(O)C2C=CC3C(=O)N(C)C(=O)C3N2Nc2ccccc2)cc1OCc1ccccc1 (stereo not given),1.43,-0.685,0.195,1.52,0.519,-0.0529,-0.221,0.289,1.25,1.79,0.878,0.0582 (inactive),-0.0714,-0.0128,0.754,1.67,-0.142,1.28,-0.0441,0.949
O=C1OCCC=C[C@H]2OC34C=CCN(c5ccc6ccccc6c5)C(=O)[C@H]3N(CCCCCO)C(=O)[C@@H]4C12 (stereo not given in full),0.444,-0.345,-1.05,-0.491,-0.0432,-0.147,-0.0011,0.438,1.92,-0.264,0.388,1.1 (inactive),-0.0647,-0.0443,0.897,2.11,0.859,-0.222,0.254,-0.119
CCOC(=O)C1=CC[C@@H](c2ccccc2)N(S(=O)(=O)c2ccc(C)cc2)[C@H]1C(=O)OCC,0.841,-3.08,-0.0319,0.784,0.289,0.177,0.77,0.137,0.962,0.384,0.744,0.615 (inactive),0.421,0.144,0.413,1.22,0.748,1.12,-0.361,-0.515
CC(=O)NCCCC[C@@H]1NC(=O)[C@H]2C[C@@H](C(=O)NCCCCCC[N+](C)(C)C)[C@@H](c3cccc(OCCO)c3)N2C1=O,1.1,-0.0914,1.02,0.0227,-0.34,-0.0792,-0.0709,0.019,0.595,2.04,0.0306,0.526 (inactive),0.15,-0.106,0.607,1.19,-0.165,1.04,1.45,0.904
C=C(COC)C(=O)CC[C@@H](OC(=O)c1cccnc1)c1ccc(CO)o1,0.369,-0.778,0.355,-0.0743,-0.116,-0.1,-0.0977,0.094,0.424,0.285,0.158,0.509 (inactive),-0.0362,-0.157,0.481,0.387,0.823,0.532,0.739,0.341
